# Screens deposited in PubChem by National Center for Advancing Translational Sciences (NCATS).
# DT40 TDP1 CPT: DT40-hTDP1 cell growth loss with CPT. chicken DT40 Tdp1-/-;hTDP1 cells + 20 nM CPT, ATP luminescence, 48 h. Potency, µM (highest dose often 46.2 µM), for the others: at the top dose activity change, negative = growth inhibition, most hits filed as inhibitors. actives 12% (n = 420,000); note: potency is the fitted concentration of half-maximal effect; nearly all actives have a fitted effect of over 55% in size
#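 Chicken DT40 Tdp1-/- cells stably complemented with human TDP1 were seeded at 400 cells/well in medium containing 20 nM camptothecin, exposed to pin-transferred compounds, and grown at 37 °C for at least 48 hr. Viability was read as ATP luminescence.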
# DT40 TDP1 no CPT: qHTS for Inhibitors of human tyrosyl-DNA phosphodiesterase 1 (TDP1): qHTS in cells in absence of CPT. DT40 Tdp1-/- hTDP1 cells, no CPT, ATP luminescence, 48 h. Potency, µM (top dose mostly 46.2 µM), without a hit: at the highest dose activity change, negative = growth inhibition, hits mostly inhibitors. actives 15% (n = 420,000); note: potency is the fitted concentration of half-maximal effect; nearly all actives have a fitted effect of over 55% in size
#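 Chicken DT40 Tdp1-/- cells stably complemented with human TDP1 were seeded at 400 cells/well with DMSO in place of 20 nM camptothecin. After compound pinning, cells grew at least 48 hr at 37 °C; viability read by CellTiter-Glo luminescence.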
# ELG1 repair inh: blocks ELG1-dependent DNA repair in HEK293T cells; Potency, µM (top dose mostly 46.1 µM), for the others: at the highest dose activity change, negative = inhibition, usual class: inhibitors; HEK293T ELG1-luciferase reporter, luminescence, 16 h; DNA damage induced by 5-fluorouridine; AID 504467; actives 2.3% (n = 330,000); note: potency is the fitted concentration of half-maximal effect; nearly all actives have a fitted effect of over 55% in size
#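 5-Fluorouridine DNA damage + compound/DMSO, 2,000 cells/well, 16 h, 37 °C/5% CO2. ONE-Glo, 30 min RT, luminescence. Readout = decrease in reporter signal.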
# IL1B secr inh: inflammasome signaling inhibition, IL-1 beta readout; THP-1 LPS/ATP IL-1B secretion, AlphaLISA, 16 h; active compounds read low; activity change, % at 57.5 µM; actives 4.7% (n = 360,000); in the data active = activity change below about -50%; inconclusive = mostly about -30% to -49%
#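 Secreted IL-1B measured by AlphaLISA bead assay after 16 h compound exposure of THP-1 cells; compounds (final up to 57.5 uM) added 1 h before LPS (250 ng/mL) and ATP (1.25 mM) stimulation; lower signal means less secretion.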
# HT1080-NT tox: kills 2HG-producing HT-1080-NT fibrosarcoma cells | actives 1.6% (n = 360,000) | Potency, µM (doses to about 46.1 µM), inactives show at the highest dose activity, negative = less viability, most hits filed as cytotoxic | HT-1080-NT fibrosarcoma viability, CellTiter-Glo ATP luminescence, 48 h | AID 686970;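 note: NT is the 2HG producing partner of a matched IDH1 knockdown line; potency is the fitted concentration of half-maximal effect; 0% = DMSO-treated cells and -100% = media-only wells without cells; nearly all actives have a fitted effect of over 55% in size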
#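 Luminescent CellTiter-Glo readout after 48 hours of compound exposure at 37 degrees C defined viability of HT-1080-NT cells. Activity was normalized to DMSO wells and cell-free media wells; concentration-response curves were fitted and assigned curve classes.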
# HT1080 IDH1KD tx: toxicity to HT-1080 IDH1 knockdown cells (counter line) | HT-1080 IDH1 knockdown viability, ATP luminescence, 48 h | Potency, µM (highest dose often 46.1 µM), inactives show top-dose activity, negative = toxicity, actives largely listed as cytotoxic | actives 2% (n = 360,000) | AID 686971;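 note: potency is the fitted concentration of half-maximal effect; 0% = DMSO wells and -100% = cell-free medium wells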
#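 Assay cells: HT-1080 with IDH1 knockdown, 750 per well, RPMI/5% FBS. Exposure: 48 h at 37 °C following 2 h pre-incubation. Read: CellTiter-Glo luminescence; fitted concentration-response, curve class assigned.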
# Starred values were filed as active, the others as inactive; ? = inconclusive; . = no result given; [ ] = remark or other dose. A selection: hits, their analogues and other compounds. The true share with any hit is near 19%. Unless noted, calls come from the whole dose curve; as a rule, active = well fitted curve in the direction sought with a large enough effect; inconclusive = small, poorly fitted or top-dose-only effect, or another doubt; inactive = no such curve, though single readings can be large; an effect the other way counts as inactive or inconclusive. Unless noted, % is set by controls: 0 for no effect and ±100 for the full control effect.
SMILES,DT40 TDP1 CPT,DT40 TDP1 no CPT,ELG1 repair inh,IL1B secr inh,HT1080-NT tox,HT1080 IDH1KD tx
CCCNC(=O)C1(CC2CC(c3ccccc3)=NO2)CCN(C(=O)c2cc(OCC)c(OCC)c(OCC)c2)CC1 (configuration not stated),?,?,.,?,-5%,0%
COC(=O)c1ccc(/C=C(\C#N)c2ccccn2)cc1,?,?,?,25,-1%,-12%
Clc1ccc(CNc2ccccc2NCc2ccc(Cl)nc2)cn1,16µM*,?,?,-19,-16%,-2%
Cc1ccc(S(=O)(=O)c2nnn3c2nc(Nc2ccc(C(C)C)cc2)c2sccc23)cc1C,4.1µM*,4.6µM*,.,.,.,.
Cc1nn(CCCC(=O)Nc2cc(Oc3ccccc3)cc([N+](=O)[O-])c2)c(C)c1[N+](=O)[O-],?,?,?,-50*,-2%,-9%
CCOC(=O)CSc1ccc(C(=O)Nc2ccc(OC)cc2)cn1,-6%,?,4%,0,10%,-2%
COc1cc(CNCCc2ccc(S(N)(=O)=O)cc2)ccc1OCc1ccc(Cl)cc1,23µM*,?,-13%,-78*,-4%[9.24 µM],13µM*
Cc1ccc(C(=O)NCC(=O)OCc2cc(=O)n3nc(C4CCCCC4)sc3n2)cc1,-3%,-1%,.,.,.,.
O=C(CCl)N(c1ccccc1)c1ccccc1,2.1µM*,1.8µM*,21µM*,-108*,6.5µM*,5.2µM*
CCCNc1ncnc2c1c(-c1ccccc1)cn2-c1ccccc1,15µM*,23µM*,.,.,.,.
Cc1cccc(NC(=S)NCCSc2ccc(Cl)cc2)c1,-3%,-27%,-24%,-105*,-22%,?
CN(C)c1ccc(/C=N/NC(=O)CN(c2ccccc2Cl)S(C)(=O)=O)cc1Br,?,?,10µM*,-20,?,?
CCOc1cc(C2C(C(=O)OC)=C(C)NC3=C2C(=O)c2ccccc23)cc(Cl)c1O (configuration not stated),?,18µM*,.,.,.,.
CCCCCn1ccc(=N)cc1,9.2µM*,5.2µM*,?,-30,-11%,-19%
O=c1c2ccccc2oc2cc(NCCCn3ccnc3)ccc12,?,?,?,-19,0%,1%
OC(COc1ccccc1)CN(Cc1ccccc1)CC(O)COc1ccccc1 (configuration not stated),16µM*,21µM*,?,-53*,?,?
CCOC(=O)c1cnc(-n2nc(C)cc2C)nc1NNc1nc(C)cc(C)n1,-4%,-23%,12µM*,14,2%,0%
O=C(OC[C@H]1O[C@@H](OC(=O)c2cc(O)c(O)c(OC(=O)c3cc(O)c(O)c(O)c3)c2)[C@H](OC(=O)c2cc(O)c(O)c(OC(=O)c3cc(O)c(O)c(O)c3)c2)[C@@H](OC(=O)c2cc(O)c(O)c(OC(=O)c3cc(O)c(O)c(O)c3)c2)[C@@H]1OC(=O)c1cc(O)c(O)c(OC(=O)c2cc(O)c(O)c(O)c2)c1)c1cc(O)c(O)c(OC(=O)c2cc(O)c(O)c(O)c2)c1,4.2µM*,4.6µM*,?,.,11µM*,?
COc1ccc(S(=O)(=O)c2cnc3ccccc3n2)cc1,?,?,1%,-58*,?,?
Cc1ccc(C)c(N2CC(C(=O)Nc3nccs3)CC2=O)c1 (configuration not stated),7%,-10%,-2%,14,-1%,10%
O=C(O)c1cccc(COc2cccc3ccccc23)c1,0%,1%,.,11,-13%,-13%
COc1ccccc1NC(=O)C1=C(C)Nc2nc(SCc3ccccc3F)nn2C1c1cccs1 (configuration not stated),8.2µM*,9.2µM*,.,.,.,.
COc1ccc(-c2nnc(SCc3c(C)noc3C)o2)cc1,-1%,?,?,-13,-1%,10%
COc1ccc(-c2cc(C(F)(F)F)nc(SCCC(=O)Nc3ccc(OC)c(OC)c3)n2)cc1,13µM*,15µM*,.,.,.,.
COCCOC(=O)c1c(NC(=O)COC(=O)c2ccc(C)o2)sc(C(N)=O)c1C,?,?,?,10,-1%,5%
SMILES,DT40 TDP1 CPT,DT40 TDP1 no CPT,ELG1 repair inh,IL1B secr inh,HT1080-NT tox,HT1080 IDH1KD tx
Cc1cccc2cc(CN(CC3CCCO3)C(c3nnnn3Cc3ccco3)C(C)C)c(=O)[nH]c12 (configuration not stated),16µM*,15µM*,?,-61*,?,?
COc1ccc(NC(=O)CSc2nnc3c(n2)[nH]c2ccc(S(=O)(=O)N(C)C)cc23)c(OC)c1,?,?,.,.,6%,0%
CC1CCN(S(=O)(=O)c2ccc3c(c2)c(=O)c(C(=O)NCCc2ccccc2)cn3C)CC1,-12%,?,.,.,.,.
CC(Oc1ccc(C(C)(C)C)cc1)C(=O)NCC(c1ccco1)N1CCCC1 (configuration not stated),23µM*,21µM*,0%,?,-13%,-7%
Cc1ccc(NC(=O)CSc2nc(-c3ccco3)nc3cc(=O)[nH]n23)cc1,9%,-5%,.,.,.,.
COc1ccc(C2=Nc3ccccc3N(C(=O)c3cc(Cl)cc(Cl)c3)C2C(=O)NCc2ccccc2)cc1 (configuration not stated),?,?,.,16,-10%,-1%
Cc1cccc(OCCNC(=O)c2ccc(Oc3ccc(C(F)(F)F)cc3[N+](=O)[O-])cc2)c1,-7%,-22%,-4%,-5,-4%,-1%
C[C@@H]1CC=C[C@@H]2[C@H]1C(=O)N(Cc1ccccc1)[C@H]2c1cccc(Br)c1,?,?,22%,28,9%,0%
CNC(=O)C(C)Sc1ccc(S(=O)(=O)N2CCOCC2)cn1 (configuration not stated),-18%,-6%,?,-6,1%,-5%
CCOc1cccc(/C=N/NC(=O)c2cc(C3CC3)[nH]n2)c1O,?,23µM*,2.6µM*,94,?,-28%
OCCOCCn1c(C2CCCN2c2nc(-c3ccc(F)cc3)cs2)nc2cc(C(F)(F)F)ccc21 (configuration not stated),16µM*,?,.,-12,-11%,-28%
C/C(=N\NC(=O)c1ccoc1C)c1ccc(Cl)s1,5%,4%,?,?,1%,6%
